Screening results (PubChem BioAssay)
Hits are enriched below; roughly 4% of the tested compounds scored in any of these assays.
Arbovirus inh: arbovirus infection inhibition; inhibition, % at 10 µM; AID 1251; arbovirus infection cell-based antiviral screen; 200,000 compounds, 0.37% hits; in the data active = inhibition above about 30%
ROMK primary: human ROMK K+ channel modulation, primary screen; P48048; Tet-inducible ROMK, thallium flux fluorescence; actives lie on both sides; B-score at 10 µM; 130,000 compounds, 2% hits;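 active = signal ratio slope over the read window, or its plate-corrected B-score, at least 3 SD from the plate mean, either direction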;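 also: B-score of the F/F0 ratio slope over 7 to 12 s after thallium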
Target sequence (P48048 whole entry, looked up): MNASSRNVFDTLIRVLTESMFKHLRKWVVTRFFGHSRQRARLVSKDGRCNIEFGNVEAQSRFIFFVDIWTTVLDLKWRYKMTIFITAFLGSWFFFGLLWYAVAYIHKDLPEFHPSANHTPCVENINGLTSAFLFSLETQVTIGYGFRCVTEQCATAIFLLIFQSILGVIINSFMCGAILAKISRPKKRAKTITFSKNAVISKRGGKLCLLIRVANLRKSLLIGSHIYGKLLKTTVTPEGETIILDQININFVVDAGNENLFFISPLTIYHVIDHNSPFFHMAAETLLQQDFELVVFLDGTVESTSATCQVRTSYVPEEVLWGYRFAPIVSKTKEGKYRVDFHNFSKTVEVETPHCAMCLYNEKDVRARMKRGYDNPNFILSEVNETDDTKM
KCC2 mod: modulators of human KCC2 chloride dependent transport. Q9H2X9. KCC2 cells, thallium flux FluoZin-2 fluorescence. B-score of Tl+ flux slope (higher = more flux/activation; lower = inhibition) at 10 µM. 190,000 compounds, 2.2% hits;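 active = thallium flux slope and its plate-corrected score both differing from the plate sample mean at a set confidence after two filtering rounds, in either direction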;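 also: slope of fluorescence scaled to starting intensity during 10 to 20 s after thallium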
Measles CPE: protection of cells from measles virus. Measles virus-infected cells, CPE protection, absorbance. 140,000 compounds, 1.5% hits. protection (pct of control), % at 4 µM. AID 841; in the data active = protection mostly above about 24%, no sharp cut-off; inactive = mostly below about 26%
HSV augment: increases HSV replication in cells; AID 1956; 220,000 compounds, 0.005% hits; HSV replication augmentation in cells, fold increase; maximum fold increase; in the data active = maximum fold increase above about 1.5; tested in PC3 cells
Starred values were filed as active, the others as inactive; i = inactive; ? = inconclusive; . = not tested or not shown.

SMILES	Arbovirus inh	ROMK primary	KCC2 mod	Measles CPE	HSV augment
COc1ccc(-c2c3c([nH]c(=S)c2C#N)CCC3)cc1	3	0.79	5*	8	i
CCN(C(=O)Nc1ccccc1)c1ccccc1	-6	0.023	0.07	14	i
C[C@H](NC(=O)c1nc[nH]c1C(=O)NCCCCCNC(=O)OC(C)(C)C)C(=O)OCc1ccccc1	-4	.	-4.4*	.	i
CCOC(=O)c1sc(NC(=S)NC(=O)c2cccc(Cl)c2)c(C(=O)OCC)c1C	37*	.	1.6	16	i
O=C(c1cccc(Oc2ccccc2)c1)N1CCN(c2ccccn2)CC1	1	-0.76	-2.5	.	i
O=C(OCC(=O)N1CCc2ccccc2C1)c1cccnc1Cl	5	.	-0.88	.	i
COc1ccc(/C=C(/NC(=O)c2ccccc2)c2nc3ccccc3[nH]2)cc1OC	7	.	-0.06	3	i
Cc1ccccc1Nc1nc2ccccc2s1	9	.	-0.044	43*	i
CC(NC(=O)N(Cc1ccccc1)Cc1ccc2c(c1)OCO2)(C(F)(F)F)C(F)(F)F	6	.	1.4	16	i
C/C(=N/NC(=O)CN1CCN(Cc2ccccc2Cl)CC1)c1cccnc1	.	1.1	0.11	.	i
CC(=O)C1=C(C)Nc2ncnn2C1c1ccccc1Cl (centres undefined)	-6	.	0.96	101*	i
CCn1c2ccccc2c2cc(/C=N/n3cn[nH]c3=S)ccc21	1	.	23*	11	i
CCOc1ccc(C(=O)NC(=S)N(Cc2ccccc2)Cc2ccccc2)cc1	0	.	.	17	i
O=C(O)c1ccccc1-n1c2ccccc2c2ccccc21	.	.	0.49	.	i
O=C(COc1ccc(F)cc1Br)NCc1ccccn1	0	0.76	-0.44	17	i
CCOc1ncccc1C(=O)OCC(=O)NCCc1ccccc1	-1	0.022	0.38	1	i
CCOC(=O)N1CCN(C(=S)NC(=O)c2ccc(F)c(F)c2)CC1	-6	.	.	.	i
CCc1cc2c(=O)n(CCC(C)C)c(=S)[nH]c2s1	1	9.7*	73*	.	i
O=C(O)c1ccccc1NS(=O)(=O)c1cccc(C(F)(F)F)c1	5	.	-0.095	16	i
CCCCCCCCCCCC(=O)NC(C(=O)O)C(O)c1ccccc1 (centres undefined)	32*	1.1	0.19	.	i
CCOC(=O)c1cnc2ccc(OCC)cc2c1NCc1ccccc1	-28	0.12	0	38	i
CN1CCCN(C(=O)c2cc(-c3cccc4ccccc34)nc3ccccc23)CC1	.	.	-0.56	.	i
C/C(=N\NC(=O)c1cc(Cl)ccc1O)c1ccc(Br)s1	-15	0.49	15*	32	i
O=C(NCC(O)c1ccc([N+](=O)[O-])cc1)c1cccc(S(=O)(=O)N2CCCC2)c1 (centres undefined)	-3	-0.77	-0.36	.	i
O=C(NCCC1=CCCCC1)C1CCN(C(=O)c2ccc(Br)cc2)CC1	3	.	0.3	30*	i
SMILES	Arbovirus inh	ROMK primary	KCC2 mod	Measles CPE	HSV augment
CCOC(=O)/C(C#N)=C1/C=CN(C)C(C)=N1	7	.	-0.25	29*	i
Cc1cccc(OCC(=O)Nc2cccc(C(=O)Nc3ccccc3C(=O)O)c2)c1	55*	.	-4.8	7	i
COc1cc(/C=C(\C#N)c2nc3ccc(C)cc3[nH]2)c([N+](=O)[O-])cc1OC	-3	-1.4	.	1	i
COc1ccc(NCc2nnc(SCC(=O)Nc3cc(C)cc(C)c3)o2)cc1	-20	.	0.055	2	i
Cc1ccc(N(CC(O)COCc2ccco2)S(=O)(=O)c2ccc(C)cc2)cc1 (centres undefined)	-2	-1.1	-0.26	46*	i
COc1ccc(C)cc1N(CC(=O)NC1CCCC1)C(=O)CCC(=O)Nc1cc(C)on1	3	.	-1.1	10	i
CCCn1c(NC(=O)c2ccccc2)nc2ccccc21	-16	.	9.9*	8	i
CCC(C)Sc1nc2c(c(=O)[nH]1)C(c1cccs1)C1=C(CCCC1=O)N2 (centres undefined)	33*	-0.98	-3	.	i
COc1ccc(-c2ocnc2C(=O)NCc2nn(-c3ccccc3)nc2C)cc1	.	.	.	.	i
Cc1c(NC(=O)COC(=O)c2cc(-c3ccc(-c4ccccc4)cc3)nc3ccccc23)c(=O)n(-c2ccccc2)n1C	-11	.	-1	38*	i
O=C(Nc1ccc2c(c1)OCO2)c1ccncc1	-4	1.3	.	26*	i
COc1ccc(/C=C(\C#N)C(=O)OCC(=O)NCc2ccc(Cl)cc2)cc1	10	-0.3	-0.61	12	i
CCOC(=O)N1CCN(C(=O)c2ccc3c(c2)sc2nc(-c4ccc(OC)cc4)cn23)CC1	3	.	-0.72	63*	i
CCC(Oc1ccccc1)C(=O)Nc1cc(C)on1 (centres undefined)	1	.	0.69	16	i
Cc1ccc(-c2n[nH]c(=S)n2-c2ccccc2)cc1	0	.	0.46	19	i
Cc1cccc(C)c1Nc1nnc(SC/C(O)=C(\C#N)c2nc3ccccc3[nH]2)s1	30*	0.9	-1.3	4	i
O=C(C[n+]1cccc2ccccc21)c1ccccc1	7	0.43	-0.26	11	i
COc1ccccc1OCCC(=O)OCC(=O)Nc1ccc(Br)cc1F	0	-1.2	-3.4	.	i
O=C(/C=C/Nc1ccc(Oc2ccccc2Cl)cc1)c1ccco1	-8	-0.21	0.75	.	i
Cc1ccsc1/C=N/NC(=O)CO	-2	-0.79	.	.	i
O=c1c2cccnc2[nH]c(=S)n1Cc1ccccc1	5	.	5.5*	20	i
Cc1ccc(N2C(=O)/C(=C\c3ccc(C(C)C)cc3)N=C2SC2CCOC2=O)cc1 (centres undefined)	39*	0.097	-0.28	28	i
Cc1ccc(C(=O)Nc2nc3ccccc3n2CCN2CCCC2)cc1	-10	-0.51	-0.016	8	i
Cc1cc(N2CCN(c3ccccc3Cl)CC2)n2cc(-c3ccccc3)nc2n1	4	.	-0.42	30*	i
O=C(N/N=C/c1ccccc1)c1ccc(N2CCOCC2)c([N+](=O)[O-])c1	0	-0.53	-1.4	20*	i
SMILES	Arbovirus inh	ROMK primary	KCC2 mod	Measles CPE	HSV augment
COCCn1c(C)cc(C(=O)CSc2cc(C)c3ccccc3n2)c1C	31*	.	0.14	4	i
COc1ccc(CCN(CC(=O)NC2CCCC2)C(=O)CCC(=O)Nc2cc(C)on2)cc1OC	3	.	0.0026	22*	.
CC/C(=N\NC(=S)Nc1ccc(OC)cc1)c1ccc(OC(F)F)cc1	-10	.	8.7*	13	i
Cc1ccc(/C=N\NC(=O)c2cc([N+](=O)[O-])cc([N+](=O)[O-])c2)o1	5	.	4.7*	25	i
CCN(CC)c1ccc(/C=C(\C#N)c2ccccn2)cc1	-16	1.8	-0.55	6	?
S=C1NC2(CCCC2)N=C1c1ccccc1	-1	-1.8	2.3	.	i
C=CCNC(=O)c1cc(-c2ccc(Br)cc2)on1	1	0.59	.	63*	.
